# PubChem BioAssay (NCI)
# About 83,000 compounds went through this panel and 20% of them were active in at least one assay; those are over-represented in the sample as a whole.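 Negative percent growth values reflect cell death: -40 means 40% of the cells present at the start died, and -100 means all died.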 Values without a mark were called inactive. The source made the active and inactive calls. Rule for the calls: active = growth percent below 10; inactive = the rest.
# Tests used:
# Assay in all cases: NCI-60 one-dose screen, 48 h (100 = growth as untreated, 0 = no growth, -100 = all killed)
# HCT-15 colon = details: 10 µM
# HT29 colon = details: 10 µM
# SNB-75 CNS = details: 10 µM
# SNB-19 CNS = details: 10 µM
# PC-3 prostate = details: 10 µM
# SK-MEL-5 melanoma = details: 10 µM
# UACC-62 melanoma = details: 10 µM unless noted
# LOX IMVI melanoma = details: 10 µM
# SK-MEL-28 melanoma = details: 10 µM
# U251 CNS = details: 10 µM
SMILES,growth (HCT-15 colon) [%],growth (HT29 colon) [%],growth (SNB-75 CNS) [%],growth (SNB-19 CNS) [%],growth (PC-3 prostate) [%],growth (SK-MEL-5 melanoma) [%],growth (UACC-62 melanoma) [%],growth (LOX IMVI melanoma),growth (SK-MEL-28 melanoma) [%],growth (U251 CNS) [%]
C/C(=C\c1ccc([N+](=O)[O-])cc1)C(=O)O,103,107,88.5,97.7,84.2,97.8,99.6,98.6%,111,–
Sc1ccc(Nc2c3ccccc3nc3ccccc23)cc1,79.4,88.6,61.9,79.8,76.5,56.6,63,88.5%,101,–
C/C(=N\NC(=O)c1ccccc1N)c1ccccc1O,26.5,37,83,56.6,50.3,60.5,32,36.7%,60.9,–
O=C(/C=C/C(=O)c1ccccc1)c1ccccc1,79.2,100,104,109,125,105,93.4,92.1%,117,–
O=c1cc(-c2ccccc2)[nH]c(=S)[nH]1,107,101,96.9,104,91,104,106,98.3%,103,–
COc1cccc(COC(=O)Nc2ccccc2)c1OC,85.4,105,84.1,101,83.9,98.2,94.4,103%,102,–
O=C(O)C(c1ccccc1)C(O)c1ccccc1 (configuration not stated),102,96.5,96.6,103,92.6,94,93.6,102%,103,–
O=C1OC(c2ccc(F)cc2)CC1CN1CCOCC1 (configuration not stated),110,90.3,89.1,98.1,88.9,104,110,89.2%,109,–
CC[N+](C)(CC)CCO,97.8,103,108,97.7,102,101,102,101%,110,–
O=C1C=CC(=O)N1c1ccc(I)cc1Cl,99.9,100,103,98.4,75.7,102,104,101%,107,–
CC(=O)OCCO,107,120,84.7,110,104,102,108,107%,100,–
c1cc[n+](C2c3ccccc3C([n+]3ccccc3)c3ccccc32)cc1 (configuration not stated),103,73.4,17.9,26.7,58.4,27.6,67.3,76.1%,61.6,–
COc1cc(/C=C/C(=O)c2ccccc2)cc(OC)c1OC,31.4,19.1,71.2,83.8,58,76.1,54.9,2.98% (active),82.3,–
CC(CN1CCCCC1)NC(=O)c1scnc1-c1ccccc1 (configuration not stated),103,94.2,86.1,107,92.9,101,107,95.2%,107,–
C=CCNc1ccccc1,106,98.4,82.7,91.5,85.2,102,89.9,93.7%,99.9,–
Cc1ccc(CCCC(=O)O)c(C)c1,99,98.8,79.2,101,97.1,102,102,99.3%,98.1,–

SMILES,growth (HCT-15 colon) [%],growth (HT29 colon) [%],growth (SNB-75 CNS) [%],growth (SNB-19 CNS) [%],growth (PC-3 prostate) [%],growth (SK-MEL-5 melanoma) [%],growth (UACC-62 melanoma) [%],growth (LOX IMVI melanoma),growth (SK-MEL-28 melanoma) [%],growth (U251 CNS) [%]
C/C(=N/NC(N)=O)c1ccco1,102,99.5,91.5,101,76.3,105,102,95.4%,117,–
COc1cc(CCN=Cc2ccccc2O)c([N+](=O)[O-])cc1OC,92.3,101,96.6,99.3,98.9,101,109,99.4%,113,–
O=C(OCC(O)C1OC(c2ccccc2)OC(COC(=O)c2ccccc2)C1O)c1ccccc1 (configuration not stated),96.6,103,77.4,94.2,83.5,97.1,108,108%,104,–
COC(=O)CCCCC1=CCC2C(=O)C=C(O)C2C1 (configuration not stated),96.3,104,85.5,104,92.5,102,103,97.5%,100,–
O=C(Cc1ccc(OCc2ccccc2)cc1)NCc1ccc2c(c1)OCO2,48.9,27.4,91.8,85.7,64.6,95.8,61.8,50%,74.7,–
OC(c1ccccn1)C(O)c1ccccn1 (configuration not stated),97.6,106,89.9,99.3,102,106,95.6,96%,113,–
COc1ccc(OC)c(/C=C2\CCc3ccccc3C2=O)c1,24.3,12.8,17.4,38.6,47.6,52.9,43.5,35.6%,64.9,–
CC(=O)Nc1ccc(NC(C)=O)c2c1C(=O)c1ccccc1C2=O,86.1,99.7,85.9,111,81.9,96.8,73.3,86%,115,–
CCCCCCCCCCC(C)Br (configuration not stated),104,109,97,103,101,102,104,94.3%,112,–
O=[N+]([O-])c1ccccc1S(=O)c1ccccc1[N+](=O)[O-],98.2,107,83.1,106,81.1,95.7,83.3,70%,100,–
O=C(O)CCC(NC(=O)OCc1ccccc1)C(=O)O (configuration not stated),110,105,99.5,98.1,97,101,90.5,98.9%,109,–
CCCCCCCCCCC1CO1 (configuration not stated),104,108,94,103,102,100,112,102%,98.4,–
O=C(Nc1ccccc1)OCCc1ccccc1,96.9,95,80.3,101,91,99.3,104,107%,100,–
Cc1cc(C)c(CC(=O)O)c(C)c1,100,99.4,93.2,–,103,101,108,96.5%,124,103
CCOC(=O)c1ccc(NC(=S)P(=O)(c2ccccc2)c2ccccc2)cc1,98.5,111,101,106,80.1,104,–,84.8%,106,–
CC1(C)S(=O)(=O)OCCOS1(=O)=O,101,105,98.7,–,100,93.6,92.3,95.2%,112,95
